Measured values from the supplement of paper PMC12350171.
Structures can show the parent of a compound that is named as a salt.

The compounds below were run on Haemophilus parainfluenzae (assay: growth AUC normalised to DMSO control (fraction of control); higher = less growth inhibition, active = hit call of the paper). Conditions: 20 µM;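 active = AUC significantly below DMSO controls by Student t-fit with adjusted P under 0.01; inactive = not significantly reduced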.
Method in brief: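 Pathogens were passaged twice under anaerobic conditions, then inoculated into pre-reduced mGAM plates at a starting OD578 of 0.01, with compound at 20 μM and 1% DMSO, and sealed with breathable membranes. For Haemophilus parainfluenzae, the medium was supplemented with hemin and NAD. OD578 was read every hour for 24 h in three biological replicates. Growth-curve AUC was calculated by the trapezoidal rule up to the exponential-to-stationary transition and normalised to DMSO controls on the same plate.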
With `CNC[C@H](O)[C@@H](O)[C@H](O)[C@H](O)CO` [Meglumine] the “growth AUC normalised to DMSO control” value was 1.05 (inactive).
For `CCN(CC)CCOC(=O)c1ccc(N)cc1` [Procaine hydrochloride], the “growth AUC normalised to DMSO control” value was 1 (inactive).
`CN/C(=N\CCSCc1nc[nH]c1C)NC#N` [Cimetidine] was tested, and the “growth AUC normalised to DMSO control” value was 0.993 (inactive).
`CC(C)c1c(C(=O)Nc2ccccc2)c(-c2ccccc2)c(-c2ccc(F)cc2)n1CC[C@@H](O)C[C@@H](O)CC(=O)O` [Atorvastatin] was tested, and the “growth AUC normalised to DMSO control” value was 0.996 (inactive).
`CCc1oc2ccccc2c1C(=O)c1cc(Br)c(O)c(Br)c1` [Benzbromarone] was tested, and the “growth AUC normalised to DMSO control” value was 0.987 (inactive).
For `CN1CCN2c3ccccc3Cc3ccccc3C2C1` (stereo not drawn) [Mianserine hydrochloride], the “growth AUC normalised to DMSO control” value was 0.903 (inactive).
For `COc1ccc(-c2cc(=S)ss2)cc1` [Anethole-trithione], the “growth AUC normalised to DMSO control” value was 1.05 (inactive).
In the case of `CC(C)NCC(O)COc1ccc(CCOCC2CC2)cc1` (stereo not drawn) [Betaxolol hydrochloride], the “growth AUC normalised to DMSO control” value is reported as 0.988 (inactive).
